Compound activity as filed in PubChem BioAssay.
Dicer inh: inhibitors of human Dicer processing of pre-microRNA | Q9UPY3 | cat-ELCCA pre-miR-21 Dicer processing, chemiluminescence; hits give high values | z-score at 25 µM | actives 6% (n = 47,000); in the data active = z-score above about 3, passing the limit was not always enough;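 note: plate controls were vehicle for no effect and no enzyme for full effect; higher signal means more uncleaved substrate so more Dicer inhibition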
Target sequence (Q9UPY3 whole entry, looked up): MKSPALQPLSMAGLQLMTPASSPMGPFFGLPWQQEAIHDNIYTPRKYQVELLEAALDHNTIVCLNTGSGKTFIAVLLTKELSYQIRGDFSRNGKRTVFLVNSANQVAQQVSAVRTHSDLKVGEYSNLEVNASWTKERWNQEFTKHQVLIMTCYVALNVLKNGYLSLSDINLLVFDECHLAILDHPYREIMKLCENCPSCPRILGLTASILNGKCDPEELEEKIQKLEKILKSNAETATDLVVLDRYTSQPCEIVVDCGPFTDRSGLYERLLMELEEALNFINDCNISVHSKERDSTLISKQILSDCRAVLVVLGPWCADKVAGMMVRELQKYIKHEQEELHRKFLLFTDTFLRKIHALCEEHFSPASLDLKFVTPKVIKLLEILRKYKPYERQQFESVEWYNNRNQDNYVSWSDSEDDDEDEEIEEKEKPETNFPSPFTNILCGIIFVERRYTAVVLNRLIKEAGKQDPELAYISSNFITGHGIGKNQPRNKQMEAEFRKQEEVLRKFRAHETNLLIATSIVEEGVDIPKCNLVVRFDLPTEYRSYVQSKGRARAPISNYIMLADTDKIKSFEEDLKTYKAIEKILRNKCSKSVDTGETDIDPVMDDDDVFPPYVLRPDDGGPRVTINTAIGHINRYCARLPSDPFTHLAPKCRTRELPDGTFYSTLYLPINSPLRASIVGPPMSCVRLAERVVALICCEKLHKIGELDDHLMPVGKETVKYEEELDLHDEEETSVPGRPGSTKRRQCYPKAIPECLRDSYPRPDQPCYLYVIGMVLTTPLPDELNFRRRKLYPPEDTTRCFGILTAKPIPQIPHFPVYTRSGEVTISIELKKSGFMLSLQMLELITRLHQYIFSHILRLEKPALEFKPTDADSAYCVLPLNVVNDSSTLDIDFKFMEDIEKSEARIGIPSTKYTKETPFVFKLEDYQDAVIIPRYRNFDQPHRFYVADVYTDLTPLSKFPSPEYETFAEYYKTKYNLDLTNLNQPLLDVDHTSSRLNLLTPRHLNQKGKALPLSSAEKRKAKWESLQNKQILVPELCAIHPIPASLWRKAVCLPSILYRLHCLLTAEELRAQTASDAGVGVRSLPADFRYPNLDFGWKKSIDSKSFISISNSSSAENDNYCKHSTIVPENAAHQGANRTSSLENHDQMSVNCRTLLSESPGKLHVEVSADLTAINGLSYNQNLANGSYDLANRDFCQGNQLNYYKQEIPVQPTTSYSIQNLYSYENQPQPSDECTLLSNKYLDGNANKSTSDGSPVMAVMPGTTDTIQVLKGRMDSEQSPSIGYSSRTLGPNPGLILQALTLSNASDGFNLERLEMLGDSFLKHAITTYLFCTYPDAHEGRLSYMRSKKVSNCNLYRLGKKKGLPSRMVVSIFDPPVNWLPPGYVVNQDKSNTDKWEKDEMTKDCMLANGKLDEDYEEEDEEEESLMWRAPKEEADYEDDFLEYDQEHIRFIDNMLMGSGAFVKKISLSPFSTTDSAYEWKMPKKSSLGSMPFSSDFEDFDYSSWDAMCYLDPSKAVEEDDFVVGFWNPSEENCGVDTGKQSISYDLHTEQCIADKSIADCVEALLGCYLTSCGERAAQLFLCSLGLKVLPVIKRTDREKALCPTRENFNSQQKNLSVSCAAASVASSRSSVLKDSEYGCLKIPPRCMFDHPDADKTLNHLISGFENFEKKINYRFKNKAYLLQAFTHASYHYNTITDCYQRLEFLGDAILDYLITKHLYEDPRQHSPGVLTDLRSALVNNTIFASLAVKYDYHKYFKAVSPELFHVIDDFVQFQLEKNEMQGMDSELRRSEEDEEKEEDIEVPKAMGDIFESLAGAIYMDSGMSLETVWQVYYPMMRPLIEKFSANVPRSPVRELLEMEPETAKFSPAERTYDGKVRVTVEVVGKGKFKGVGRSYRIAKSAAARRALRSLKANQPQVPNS
The depositor's hits bear a star. Only a selection was taken, and hits are over-represented in it overall.

SMILES	Dicer inh
COc1cccc(-c2csc(=NCc3cccnc3)n2-c2ccccc2)c1	0.83
CCOC(=O)C(=CNc1ccc2c(c1)CCN2C(C)=O)C(=O)OCC	1.5
COc1ccccc1C1Nc2ccccc2NC2=C1C(=O)CC(c1ccc(Cl)cc1)C2 (stereo not drawn)	4.3*
Fc1ccc(-c2cn3cccnc3n2)cc1	2.6
CCOC(=O)NNC1(C#N)CCSC1 (stereo not drawn)	1.7
N#Cc1c(SCC(=O)Nc2cc(Cl)cc(Cl)c2)nc2c(c1/C=C\c1ccccc1)CCC2	-0.39
CNNC(=S)Nc1ccc(Cl)cc1	0.59
O=C(Nc1ccc2c(c1)OCO2)c1cnn2c1NC(c1ccco1)CC2C(F)(F)F (stereo not drawn)	5*
O=C1OC(/C=C/c2ccccc2)=NC/1=C/c1cccc2ccccc12	3.5*
N#Cc1c(-c2ccc(Cl)cc2)nc(Nc2ccc(Cl)cc2)[nH]c1=O	1.1
Cc1nc(/N=C(\N)NC(=O)Nc2ccc(Cl)cc2)sc1Br	-1.4
COC(=O)c1sc(N2C(=O)c3oc4ccccc4c(=O)c3C2c2cccc(Cl)c2)nc1C (stereo not drawn)	1.8
COc1ccc(NC(=O)Cn2cnc([N+](=O)[O-])n2)c(OC)c1	-0.56
Cc1nn2c3c(cnc2c1-c1ccc(F)cc1)C(=O)CC(c1ccc(F)cc1)C3 (stereo not drawn)	0.07
COC(=O)c1c(C)oc2ccc(OC(C)C(=O)OC)cc12 (stereo not drawn)	0.87
CCCCCNc1ncnc2c1sc1nc3c(cc12)COC(C)(C)C3	1.8
N#C/C(=N\Nc1ccc(C(F)(F)F)cc1)S(=O)(=O)c1cccs1	-0.7
COCCCN1C(=O)C(=O)/C(=C(\O)c2ccc(Cl)cc2)C12C(=O)N(C)c1ccccc12 (stereo not drawn)	-0.78
COc1ccc(C2/C(=C(\O)c3ccc(Cl)cc3)C(=O)C(=O)N2c2nnc(C)s2)cc1OC (stereo not drawn)	4.1*
Cc1ccc(S(=O)(=O)NC(=O)NCCNc2ncc(C(F)(F)F)cc2Cl)cc1	-1.6
OCCCc1nc2n(n1)C(c1ccccc1Cl)C=C(c1ccc(F)cc1)N2 (stereo not drawn)	0.95
CCOC(=O)Nc1nc2ccccc2[nH]1	-1
CCSc1cc(C(F)(F)F)c(C(=O)N(CC)c2ccc(Cl)cc2)cn1	-0.7
Nc1ccc(S(=O)(=O)NCc2ccco2)cc1	1.1
CSCC(CSC)OC(=O)Nc1ccc(Cl)cc1	1.3
SMILES	Dicer inh
COC(=O)c1cn(C(=O)COc2ccc(Cl)cc2)c2ccccc12	0.02
COc1cc(C)nc(N(CCO)CCO)n1	5.9*
COC(=O)CC1(C(=O)OC)Oc2ccc(Br)cc2C(=O)N1c1ccc(F)c(Cl)c1 (stereo not drawn)	44
CCCc1cc(=O)[nH]c(SCc2ccc(Cl)cc2)n1	-3.5
c1ccc(-c2nc3ccccc3nc2-c2ccsc2)cc1	0.75
Cc1ccc(C2C3=C(Nc4ncnn42)c2ccccc2CCC3)cc1 (stereo not drawn)	2
CC(OC(=O)c1cccc(N2C(=O)C3CC=CC(C)C3C2=O)c1)C(=O)c1ccccc1 (stereo not drawn)	0.91
C=CCSc1nc2sc3c(c2c(=O)n1Cc1ccccc1)CCC(C)C3 (stereo not drawn)	-1.5
Clc1cccc(Nc2nnns2)c1Cl	1.4
O=C(CSc1n[nH]c(C(F)(F)F)n1)c1ccc2ccccc2c1	-0.23
Cc1ccc(CNc2ncc(-c3ccc(C)cc3)n2C)cc1	1.8
c1ccc(-c2ccc(-c3nc(-c4cccnc4)no3)cc2)cc1	3.2*
CCOC(=O)C(=CNc1cccc(F)c1C#N)C(=O)OCC	0.14
CCc1ccc(NC(=S)NNS(=O)(=O)c2ccc(C)cc2)cc1	-0.96
Cn1c(=O)c2c(nc(NCCOCCO)n2Cc2c(Cl)cccc2Cl)n(C)c1=O	0.41
CC1(C)CC(=O)C2=C(C1)Nc1nc(-c3cccc(Cl)c3)nn1C2c1ccc2c(c1)OCO2 (stereo not drawn)	2.2
CSc1ccn(-c2nc(-c3ccccc3)sc2-c2ccccc2)c(=O)n1	-1.1
COc1cccc(NC(=S)NC(C)(C)CCO)c1	0.67
O=C(Nc1ccccc1)N1CCCc2ccccc21	3.2*
CN1CC23C=CC(O2)C(C(=O)O)C3C1=O (stereo not drawn)	2.1
Nc1nccc(-c2nn(-c3ccc(F)cc3)ccc2=O)n1	0.22
COc1ccc(/C=C/c2nc(-c3ccccn3)no2)cc1OC	2.4
COC(=O)c1sc(N2CCCCC2)c(C#N)c1N	29*
Cc1nnc(NC(=O)c2nn(-c3ccccc3)nc2C)s1	-1.2
CCOC(=O)NC(Nc1ccc(F)c(F)c1F)(C(=O)OCC)C(F)(F)F (stereo not drawn)	-0.91
SMILES	Dicer inh
O=C1C2CCCCC2C(=O)N1c1cccc(O)c1 (stereo not drawn)	0.83
O=C(c1ccc(Sc2ccccn2)c([N+](=O)[O-])c1)N1CC=CCC1	-0.66
Cc1cc2oc3c(c(=O)c2cc1C)C(c1ccc(F)cc1)N(c1ccccn1)C3=O (stereo not drawn)	0.39
Nc1nonc1-c1nc2ccccc2n1CC(=O)Nc1ccc(F)cc1	-1
FC(F)(F)c1c(-c2nnnn2-c2ccccc2)cnn1-c1ccccc1Cl	-1.1
CCOC(=O)c1cnc(NNC(C)=O)nc1C(F)(F)F	3.1*
COc1ccc(Cc2noc(N)n2)cc1	-1.2
COc1ccc(C(=O)CSc2n[nH]c(-c3ccco3)n2)cc1	1.4
C=CCNC(=S)NNC(=O)c1sc2nc(C)cc(C)c2c1N	4.2*
CC(=O)Cn1nc2n(c1=O)-c1ccccc1SC2	-0.18
Cn1c(S(=O)(=O)Cc2ccc(Cl)cc2)nc2ccccc21	-0.41
CCOC(=O)c1sc(S(C)(=O)=O)c2c1CCc1cnoc1-2	-0.31
O=C(NNc1ccccc1)c1cc(-c2ccc(Cl)cc2)oc1C(F)(F)F	0.99
CCOC(=O)Oc1ccc2c(c1)C(C)=CC(C)(C)N2	0.43
COC(=O)C1=C(C)Nc2ncnn2C1c1cccc(O)c1 (stereo not drawn)	3
Cc1ccc2ccc(C(Nc3ccccn3)c3cccc(Br)c3)c(O)c2n1 (stereo not drawn)	-0.92
O=C1CC(c2cccs2)CC2=C1C(c1ccc(Cl)c(F)c1)Nc1ccccc1N2 (stereo not drawn)	4.2*
COC(=O)C(C(=O)OC)c1ccc(Cl)cc1[N+](=O)[O-]	-0.92
Cc1ccc(C)c(NCc2ccc3c(c2)OCO3)c1	5.4*
COc1ccc(Oc2coc3cc(OC(=O)c4ccc(F)cc4)ccc3c2=O)cc1	0.4
O=C(NC(=O)c1c(Cl)cccc1Cl)Nc1c(F)cc(F)cc1Br	-0.58
CCOC(=O)/C(=C(/C)N)C1CC(=O)N(c2ccccc2)C1=O (stereo not drawn)	0.57
CCOC(=O)c1cnc(NNC(=O)c2ccccc2C)nc1C(F)(F)F	2.1
Cc1ccc(C)n1-c1ccc(O)c(C(=O)O)c1	33*
Nc1ccc(-c2nc3ccccc3n2CCOc2ccccc2)cc1	4.3*
COc1ccc(O)c(C2=NN3C(C2)c2cccc(OC)c2OC3c2cccs2)c1 (stereo not drawn)	3.5*
Cc1ccc(-c2c3c(=O)n(C)c(=O)n(C)c3c3c(-c4ccccc4)cc(C)nn23)cc1	-0.32
